Rows were chosen to be rich in hits. Some 12% of all compounds tested hit in one or more screens of this group.
ALDH1A1 block: blocks purified human ALDH1A1 activity; Potency, µM (series often up to 75.3 µM), for the others: at the highest dose activity, negative = inhibition, most hits filed as inhibitors; Purified ALDH1A1, NADH fluorescence, propionaldehyde substrate; hit rate 7.3% among 220,000; P00352; AID 1030; active = well fitted inhibition curve with a large enough effect, not every such curve was filed as active; inconclusive = small, poorly fitted or top-dose-only effect, or another doubt; inactive = no such curve, though single readings can be large or run the other way;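 also: plate controls were no enzyme wells and a reference inhibitor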
Sfp inh: Sfp phosphopantetheinyl transferase inhibition. Biochemical Sfp PPTase activity, qHTS. hit rate 3.5% among 310,000. Q9F4F7. Potency, µM, for inactives: largest response in the series, negative = inhibition, most hits filed as inhibitors;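 also: the enzyme is Sfp with the accession as filed and its product quenches rhodamine fluorescence; 0% = enzyme reaction without inhibitor and -100% = no enzyme wells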
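Fluorescence-quenching assay: 15 nM Sfp-PPTase preincubated 15 min at room temperature with compound, then 5 uM rhodamine-CoA and 12.5 uM BHQ-2-labelled YbbR peptide added. Fluorescence (ex 525/em 598 nm) read at start and after 30 min; difference gives rate.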
PLK1 PBD inh: inhibitors of human PLK1 polo-box domain binding. Potency, µM, inactives show max response, negative = inhibition, hits mostly inhibitors. Plk1 PBD binding of FITC phosphopeptide, fluorescence polarization. P53350. hit rate 2.8% among 360,000; also: series mostly up to about 57 µM; nearly all actives have a fitted effect of over 65% in size
Gal4-VP16 FLuc: counter-screen for ROR gamma inhibitors: Gal4-VP16 reporter | Potency, µM (series often up to 53.6 µM), for inactives: top-dose activity, negative = inhibition, most hits filed as inhibitors | Drosophila S2 Gal4-VP16 UAS-luciferase, luminescence, 20 h | hit rate 3.5% among 310,000 | AID 2546;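 also: Gal4-VP16 expression switched on by copper sulfate through the metallothionein promoter; nearly all actives have a fitted effect of over 50% in size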
RORgamma inh: ROR gamma (mouse) transcription inhibition; Drosophila S2 Gal4-RORgamma UAS-luciferase reporter, 20 h; Potency, µM (series often up to 53.6 µM), inactives show top-dose activity change, negative = inhibition, usual class: inhibitors; hit rate 5.4% among 310,000; AID 2551; also: nearly all actives have a fitted effect of over 60% in size
Target sequence (P51450 whole entry, looked up, the tested form may be a part): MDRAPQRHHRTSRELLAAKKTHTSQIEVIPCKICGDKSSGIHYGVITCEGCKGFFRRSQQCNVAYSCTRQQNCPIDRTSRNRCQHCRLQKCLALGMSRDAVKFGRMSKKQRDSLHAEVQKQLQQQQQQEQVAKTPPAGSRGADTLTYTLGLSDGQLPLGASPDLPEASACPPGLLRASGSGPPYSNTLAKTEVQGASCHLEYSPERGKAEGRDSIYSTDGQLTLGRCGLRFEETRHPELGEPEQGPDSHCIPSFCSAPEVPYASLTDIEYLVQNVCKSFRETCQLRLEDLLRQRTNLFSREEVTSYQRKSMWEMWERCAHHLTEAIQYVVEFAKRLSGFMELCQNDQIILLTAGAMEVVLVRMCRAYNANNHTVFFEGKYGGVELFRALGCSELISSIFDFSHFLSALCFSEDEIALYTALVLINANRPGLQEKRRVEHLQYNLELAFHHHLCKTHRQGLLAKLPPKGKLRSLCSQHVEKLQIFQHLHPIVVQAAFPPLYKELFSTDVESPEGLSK
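Drosophila S2 cells stably expressing Gal4-DBD/mouse RORγ fusion under metallothionein promoter plus UAS-luciferase; compound 1 h, then 700 uM CuSO4 induction for 20 h at ambient temperature; inhibition read as reduced luminescence.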
* = called active by the depositor; [ ] = remark or other dose. Unless noted, calls follow the shape of the dose curve; as a rule, active = well fitted curve in the direction sought with a large enough effect; inconclusive = small, poorly fitted or top-dose-only effect, or another doubt; inactive = no such curve, though single readings can be large; an effect the other way counts as inactive or inconclusive. Unless noted, % is scaled to controls: 0 for no effect and ±100 for the full control effect; potency is read from the fitted curve at half-maximal effect.

How did O=C(Cn1c(/C=C/c2ccccc2)nc2ccccc21)Nc1ccc(F)cc1 do in these assays?
ALDH1A1 block: inconclusive; Sfp inh: -2%; PLK1 PBD inh: 19µM*; Gal4-VP16 FLuc: 0%; RORgamma inh: inconclusive

What do the screens show for `N#CCCN(CCCN1CCOCC1)CN1C(=O)c2ccccc2C1=O`?
PLK1 PBD inh: 7%

What do the screens show for `CC(C)(C)n1nnnc1C(c1cccc(C#N)c1)N1CCN2CCCC2C1` (stereo not given)?
ALDH1A1 block: 20µM*; Sfp inh: 4%; PLK1 PBD inh: -7%; Gal4-VP16 FLuc: 15%; RORgamma inh: 2%

How did CN(Cc1ccccc1)C(=O)[C@@H]1CCCN1C(=O)[C@@H]1CCCN1C(=O)OC(C)(C)C do in these assays?
PLK1 PBD inh: 4%

How did C#CCCCO/N=C1/C[C@@H](O)[C@@H](O)[C@@H]2[C@@H]3C(=O)N(C[C@@H]4CCCO4)C(=O)[C@H]3CC[C@@H]12 do in these assays?
ALDH1A1 block: -1%[13.5 µM]; Sfp inh: 24%; Gal4-VP16 FLuc: -3%[10 µM]; RORgamma inh: 9%[10 µM]

What do the screens show for `COc1cc(C(=S)N(C)C)ccc1O`?
ALDH1A1 block: 10µM*; Sfp inh: 40µM*; PLK1 PBD inh: 9.5µM*; Gal4-VP16 FLuc: -9%; RORgamma inh: 19%

What do the screens show for `CCC(C)n1c(S(=O)(=O)O)nc2ccccc21` (stereo not given)?
ALDH1A1 block: 3%; Sfp inh: -9%; PLK1 PBD inh: -2%; Gal4-VP16 FLuc: 2%; RORgamma inh: 3%

What do the screens show for `CCc1cc(C(=O)NCC(c2ccco2)N2CCCCC2)sc1C` (stereo not given)?
PLK1 PBD inh: -8%

What do the screens show for `COc1ccc(CNC(=O)c2ccc3c(c2)NC(=O)C(C)S3)cc1` (stereo not given)?
ALDH1A1 block: 10µM*; Sfp inh: 22µM*; PLK1 PBD inh: 13µM*; Gal4-VP16 FLuc: 8%; RORgamma inh: 22%

How did O=C(O)C1CCN(C(=O)c2ccccc2N2C(=O)[C@@H]3Cc4c([nH]c5ccccc45)C(c4cccc(Cl)c4)N3C2=O)CC1 (stereo not given in full) do in these assays?
Sfp inh: 14%; PLK1 PBD inh: inconclusive; Gal4-VP16 FLuc: -2%; RORgamma inh: 38%

How did C=Cc1ccc(CN2CCCN(Cc3ccc(F)cc3)S2(=O)=O)cc1 do in these assays?
Sfp inh: 6%; PLK1 PBD inh: 2%; Gal4-VP16 FLuc: 3%; RORgamma inh: -11%

How did COC(=O)C1=CN(c2ccc(N3CCOCC3)cc2)C(N)=C(C#N)C1c1cccc(F)c1 (stereo not given) do in these assays?
PLK1 PBD inh: -6%

How did CCOC(=O)N1CCN(C(=O)C2CCN(Cc3cccc(OCc4ccccc4)c3)CC2)CC1 do in these assays?
ALDH1A1 block: 14µM*; Sfp inh: -23%; PLK1 PBD inh: 2%; Gal4-VP16 FLuc: 0%; RORgamma inh: 10%

How did O=C1NC[C@H](CCCCN2C[C@H](Cc3ccccc3)N(CCc3ccc(O)cc3)C(=O)C2=O)N(CC2CCCCC2)C1=O do in these assays?
PLK1 PBD inh: 0%

Results for COc1ccc(-c2nc(=S)[nH][nH]2)cc1OC ?
ALDH1A1 block: inconclusive; Sfp inh: 56µM*; PLK1 PBD inh: -9%; Gal4-VP16 FLuc: -6%; RORgamma inh: -37%

How did COc1ccc(NC(=S)NCCc2ccccc2OC)c(OC)c1 do in these assays?
ALDH1A1 block: -6%; Sfp inh: 89µM*; PLK1 PBD inh: -15%; Gal4-VP16 FLuc: inconclusive; RORgamma inh: -136%

Results for CON(c1nc(Cl)nc(N(C)C)n1)S(=O)(=O)c1ccc(C)cc1 ?
Sfp inh: 0%; PLK1 PBD inh: 27µM*; Gal4-VP16 FLuc: -9%; RORgamma inh: -1%

Results for CC1CCN(S(=O)(=O)c2ccc(C(=O)Nc3nnc(C4CC4)o3)cc2)CC1 ?
Sfp inh: 10%; PLK1 PBD inh: 2%; Gal4-VP16 FLuc: 0.32µM*; RORgamma inh: 0.35µM*

What do the screens show for `N#CC1C(C#N)N2CCCN2C1c1ccc(Cl)cc1` (stereo not given)?
ALDH1A1 block: 8%; Sfp inh: 0%; PLK1 PBD inh: 3µM*; Gal4-VP16 FLuc: 1%; RORgamma inh: 3%

How did C/C(=N\NC(=O)c1cccc([N+](=O)[O-])c1)c1cccs1 do in these assays?
Sfp inh: 12%; PLK1 PBD inh: -4%; Gal4-VP16 FLuc: 6.3µM*; RORgamma inh: 4µM*

What do the screens show for `Nc1c(C(=O)CSc2n[nH]c(-c3ccccc3)n2)c(=O)[nH]c(=O)n1C1CC1`?
PLK1 PBD inh: -6%

How did CC1(C(=O)O)CCCN1C(=O)c1cccc(OC(F)(F)F)c1 (stereo not given) do in these assays?
PLK1 PBD inh: -11%

How did O=C(CSc1nnnn1Cc1ccccc1)Nc1ccccc1 do in these assays?
Sfp inh: 20%; PLK1 PBD inh: 3%; Gal4-VP16 FLuc: -5%; RORgamma inh: inconclusive

What do the screens show for `Cc1c(CC(=O)O)c(=O)oc2cc3occ(-c4ccc(F)cc4)c3cc12`?
Sfp inh: 40µM*; PLK1 PBD inh: 2%; Gal4-VP16 FLuc: 2%; RORgamma inh: 0%

How did Cc1ccc2c(CN3CCCc4ccccc43)cc(=O)oc2c1C do in these assays?
ALDH1A1 block: 16µM*; Sfp inh: -24%; PLK1 PBD inh: -10%; Gal4-VP16 FLuc: -14%; RORgamma inh: 1%

Results for CN(/N=C/c1ccc(-c2ccc([N+](=O)[O-])cc2)o1)c1ccccc1 ?
Sfp inh: -4%; PLK1 PBD inh: 15%; Gal4-VP16 FLuc: -6%; RORgamma inh: 34%

How did COc1cccc(-c2nc(NCCNC(C)=O)c3ccccc3n2)c1 do in these assays?
ALDH1A1 block: 4%; Sfp inh: 4%; Gal4-VP16 FLuc: -11%; RORgamma inh: 8%

What do the screens show for `CCN(CC)S(=O)(=O)c1cc(NS(=O)(=O)c2cccc(Cl)c2Cl)ccc1C`?
ALDH1A1 block: 7.9µM*; Sfp inh: 1%; PLK1 PBD inh: -11%; Gal4-VP16 FLuc: 0%; RORgamma inh: 39%

How did CC1(C(=O)Nc2cccc(Oc3ccccc3)c2)CCN1Cc1cccc2c1OCO2 (stereo not given) do in these assays?
PLK1 PBD inh: -4%

How did CSc1ccc(Cn2c(C)c(C(=O)NCc3cccs3)sc2=O)cc1 do in these assays?
PLK1 PBD inh: 4%

Results for O=c1oc2ccccc2c(O)c1/C=C1\C=Nc2ccccc21 ?
ALDH1A1 block: 13µM*; Sfp inh: -5%; PLK1 PBD inh: 0.6µM*; Gal4-VP16 FLuc: inconclusive; RORgamma inh: inconclusive
